# According to the supplement of paper PMC12636033:
# ± gives the standard deviation of the averaged measurements. The full ranking holds about 33,000 sequences; the median of “E-score (rank enrichment, -0.5 to 0.5)” is about -0.0068, and the highest 2% start at about 0.24. This excerpt belongs to a sample that is enriched for the highest values.
# Test system: muMax20 (Max(13-93) K31hArg/K57hArg, M65Nle)
# Assay: PBM 8-mer E-score (E-score (rank enrichment, -0.5 to 0.5)); higher = stronger preferential binding
# Experimental: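 Protein binding microarray (universal PBM chip covering all 10-mers in fixed probe flanks) with chemically synthesized human Max(13-93) bHLH-LZ analogs (not full-length Max) bearing noncanonical residues (hArg, Tha, Aib, Nle at 65) and aromatic Cys staples. Read-out per 8-mer (and its reverse complement): E-score (rank-based enrichment, -0.5 to 0.5) and Z-score of median probe intensity.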
row,Sequence,PBM 8-mer E-score
1,CTGTGAGC,-0.113 ± 0.058
2,AAGACACG,0.293 ± 0.005
3,TAAACAAA,0.184 ± 0.008
4,CTTTAGGC,-0.158 ± 0.011
5,GCGTGTTA,0.195 ± 0.089
6,GAAGCACC,-0.0676 ± 0.049
7,GTACTTCA,0.237 ± 0.13
8,AGCAAATG,0.0747 ± 0.051
9,ATCACATC,0.00749 ± 0.048
10,TAACGAGA,0.263 ± 0.054
11,CAAAAAAC,0.21 ± 0.017
12,ATCAATGA,0.164 ± 0.044
13,GCACGTTA,0.0863 ± 0.14
14,CTACCTGC,-0.0986 ± 0.014
15,ATCGGTGC,-0.0954 ± 0.028
16,CACATGGA,0.238 ± 0.15
17,AATAATTC,0.179 ± 0.12
18,ATGTCACG,0.297 ± 0.063
19,ATGTAACG,0.122 ± 0.029
20,AAAGTGTA,0.12 ± 0.1
21,CATGGTCG,0.0286 ± 0.039
22,CATGGTTA,0.103 ± 0.0075

row,Sequence,PBM 8-mer E-score
1,AGGGGTCG,-0.0534 ± 0.037
2,AAGACCCT,0.0269 ± 0.086
3,TCCATGCA,0.105 ± 0.07
4,ACCGAAAC,-0.0608 ± 0.064
5,CTATATAG,0.134 ± 0.082
6,CGCGTGAG,0.122 ± 0.034
7,CTCCGAGC,-0.0246 ± 0.032
8,GTTATAGA,0.21 ± 0.089
9,AACATGGA,0.135 ± 0.0038
10,CTGTAGAA,0.031 ± 0.018
11,CGTCTACA,-0.0683 ± 0.077
12,ACACGTAT,0.218 ± 0.052
13,TATAAATA,0.2587 ± 0.0014
14,TGTGAAAA,0.289 ± 0.071
15,ACACACGA,0.188 ± 0.037
16,CTCCCGAC,-0.0892 ± 0.047
17,AACAAATT,0.269 ± 0.049
18,GGAGAACC,-0.142 ± 0.092
19,TATGGTAA,0.108 ± 0.0077
20,CTACTATC,0.132 ± 0.0082
21,ACCGTCAA,-0.205 ± 0.0036
22,CCTGTCGC,-0.224 ± 0.021

row,Sequence,PBM 8-mer E-score
1,ATAATCAG,0.32 ± 0.072
2,ATTATACG,0.0459 ± 0.063
3,GTTTTCGA,-0.0225 ± 0.1
4,ATATCACG,0.294 ± 0.068
5,CCAGAACA,0.162 ± 0.0036
6,GAATACAC,0.123 ± 0.014
7,AATTAGTA,0.28 ± 0.034
8,TACATAGA,0.163 ± 0.051
9,GCGGCTGA,-0.177 ± 0.019
10,CCTCAGTA,-0.184 ± 0.019
11,AGTTCACG,-0.107 ± 0.064
12,CGGGGCGA,-0.112 ± 0.037
13,ATCCCTGG,-0.185 ± 0.058
14,GCCCATTA,-0.0555 ± 0.034
15,CAAGCTCG,-0.109 ± 0.086
16,AATACACG,0.256 ± 0.027
17,ACCACCGG,-0.2177 ± 0.00071
18,AGGTGTTG,-0.0311 ± 0.062
19,ACATACAG,0.242 ± 0.017
20,AGCCTATC,0.0159 ± 0.029
21,AGCATTTC,0.141 ± 0.0034
22,AACTCAGT,-0.0615 ± 0.032

row,Sequence,PBM 8-mer E-score
1,AACCCCCA,-0.337 ± 0.0059
2,CACAGGTG,-0.0404 ± 0.033
3,GGTACCTA,-0.105 ± 0.16
4,TGTATAAA,0.207 ± 0.0065
5,AACGCGGC,-0.118 ± 0.16
6,CAGGCTTC,-0.0969 ± 0.0043
7,AACCCGCC,-0.0715 ± 0.029
8,GATTATTA,0.118 ± 0.064
9,AGACTGGG,-0.147 ± 0.064
10,GAAACAAA,0.236 ± 0.039
11,ATCAAAAT,0.0188 ± 0.1
12,AGCTCCTG,-0.171 ± 0.17
13,AATGCATT,0.348 ± 0.072
14,AAAGACGG,0.0825 ± 0.019
15,ATCTACTA,0.2783 ± 0.0027
16,AGGGCGAT,-0.119 ± 0.015
17,AGTTAGTC,-0.094 ± 0.036
18,CTAATAAC,0.19 ± 0.074
19,AAAGCATG,0.25 ± 0.063
20,GTATTAAA,0.178 ± 0.049
